PubChem BioAssay AID652057 (Broad Institute, 2013)
About 1,000 (71%) of roughly 1,400 compounds were called active. The rule behind the calls is not given here. So high a share suggests a set chosen from earlier hits. A selection follows. Entries with a potency or affinity are not part of this list.

Experiment: inhibitors of HIV Env-driven cell fusion, dose response, cherry-pick (AID 652057)
Settings: HeLa-JRFL Env/CEM21 cell fusion, luciferase; series mostly up to 35 µM

Row | Compound | activity change, negative = inhibition
1 | Cc1ccc(-n2ncc3c(N4CCN(c5ccccc5)CC4)ncnc32)c(C)c1 | inactive
2 | Cc1ccc2c(c1)c1c3n2CCN(CC(N)=O)C3CCC1 (stereo unspecified) | inactive
3 | O=C(Nc1ccncc1)c1ccc(Cl)c(S(=O)(=O)N2CCc3ccccc32)c1 | inactive
4 | CC(OC(=O)c1ccc(NC(=O)CC#N)cc1)C(=O)NCCC1=CCCCC1 (stereo unspecified) | inactive
5 | CC(=O)c1c(C)[nH]c(C(=O)OCC(=O)Nc2c(C)cccc2C)c1C | inactive
6 | CC(=O)c1c(C)[nH]c(C(=O)OCCCCN2C(=O)c3ccccc3C2=O)c1C | inactive
7 | COc1ccc(S(=O)(=O)N2CCCCC2)cc1NC(=O)CCCOc1ccc(C)cc1 | inactive
8 | COc1ccc(S(=O)(=O)N2CCCCC2)cc1NC(=O)CN(Cc1ccco1)Cc1ccco1 | inactive
9 | COc1ccccc1C(=O)Nc1ccc2c(c1)OC[C@H](C)N(C(C)=O)C[C@H](C)[C@H](OC)CN(C)C2=O | inactive
10 | COc1ccc(NC(=O)C(=O)NCC2CCCN2S(=O)(=O)c2cccs2)cc1 (stereo unspecified) | inactive
11 | CNC[C@@H]1Oc2ccc(NS(C)(=O)=O)cc2CC(=O)N([C@H](C)CO)C[C@H]1C | inactive
12 | O=C(C[C@@H]1C[C@@H]2c3cc(NC(=O)C4CCOCC4)ccc3O[C@@H]2[C@H](CO)O1)NCc1ccccc1F | inactive
13 | O=C(C[C@@H]1C[C@@H]2c3cc(NC(=O)C4CCOCC4)ccc3O[C@@H]2[C@H](CO)O1)NCCc1ccccc1 | inactive
14 | O=C(NCc1ccccc1)c1ccc(C(=O)NCc2ccccc2)cc1 | inactive
15 | O=C(CCNC(=O)c1ccc(Br)cc1)NNC(=O)COc1ccccc1F | inactive
16 | CN(C)C(=O)C[C@H]1C[C@@H]2c3cc(NC(=O)NC4CCCCC4)ccc3O[C@@H]2[C@H](CO)O1 | inactive
17 | Cc1ccccc1-n1c(=O)c2ccccc2n2cnnc12 | inactive
18 | Cc1ccc(NS(=O)(=O)c2cc(C(=O)N(C)C3CCN(C)CC3)ccc2Cl)cc1Cl | inactive
19 | Cc1nc2ccc(NC(=O)c3cc(S(=O)(=O)N(C)c4ccccc4)ccc3Cl)cc2s1 | inactive
20 | Cc1ccc(-n2nc3c(c2NC(=O)c2ccco2)CS(=O)C3)cc1 (stereo unspecified) | inactive
21 | CCN(CCn1cccn1)C(=O)CC1C(=O)NCCN1CCc1ccccc1 (stereo unspecified) | inactive

Row | Compound | activity change, negative = inhibition
22 | O=C(CC1C(=O)NCCN1Cc1cccc(F)c1)NC1CCCCC1 (stereo unspecified) | inactive
23 | COc1ccccc1S(=O)(=O)N[C@H]1CC[C@H](CC(=O)N2CCN(C)CC2)O[C@H]1CO | inactive
24 | COc1ccccc1S(=O)(=O)N[C@H]1CC[C@@H](CC(=O)N2CCN(C)CC2)O[C@H]1CO | inactive
25 | O=C(O)C[C@@H]1C=C[C@@H](NC(=O)Nc2ccccc2)[C@H](CO)O1 | inactive
26 | O=C(O)C[C@@H]1C=C[C@H](NC(=O)Nc2ccccc2)[C@H](CO)O1 | inactive
27 | Nc1ccn([C@@H]2O[C@H](C(=O)NCc3ccc4c(c3)OCO4)[C@@H](O)[C@H]2O)c(=O)n1 | inactive
28 | Cc1ccc(S(=O)(=O)N[C@@H]2CC[C@H](CCNC(=O)c3ccccc3F)O[C@H]2CO)cc1 | inactive
29 | CCN(C1CCCCC1)S(=O)(=O)c1ccc(S(=O)(=O)NCc2ccncc2)cc1 | inactive
30 | CCCC(=O)Nc1ccc2c(c1)OC[C@@H](C)N(C(=O)CN(C)C)C[C@H](C)[C@@H](OC)CN(C)C2=O | inactive
31 | CCCC(=O)Nc1ccc2c(c1)OC[C@H](C)N(C(=O)CN(C)C)C[C@@H](C)[C@H](OC)CN(C)C2=O | inactive
32 | CO[C@H]1CN(C)C(=O)c2ccc(NC(=O)C3CC3)cc2OC[C@@H](C)N(C(C)=O)C[C@@H]1C | inactive
33 | CO[C@@H]1CN(C)C(=O)c2ccc(NS(C)(=O)=O)cc2OC[C@@H](C)N(C(=O)C2CCCCC2)C[C@H]1C | inactive
34 | CO[C@@H]1CN(C)C(=O)c2ccc(NC(C)=O)cc2OC[C@@H](C)N(Cc2cncnc2)C[C@@H]1C | inactive
35 | CO[C@H]1CN(C)C(=O)c2ccc(NC(=O)Nc3cccc(F)c3)cc2OC[C@@H](C)N(C(C)=O)C[C@H]1C | inactive
36 | CO[C@H]1CN(C)C(=O)c2cc(NC(=O)C3CCOCC3)ccc2OC[C@H](C)N(Cc2nccs2)C[C@H]1C | inactive
37 | CO[C@H]1CN(C)C(=O)c2ccc(NC(=O)Nc3cccc(F)c3)cc2OC[C@H](C)NC[C@H]1C | inactive
38 | CCC(=O)Nc1ccc2c(c1)C(=O)N(C)C[C@@H](OC)[C@H](C)CN(C(=O)CC)[C@@H](C)CO2 | inactive
39 | CCCC(=O)Nc1ccc2c(c1)OC[C@H](C)N(Cc1ccncc1)C[C@H](C)[C@H](OC)CN(C)C2=O | inactive
40 | N#Cc1ccc(CSc2nnc(COc3ccccc3)n2-c2ccccc2)cc1 | inactive
41 | Cc1ccc(S(=O)(=O)N(C)C[C@H]2Oc3ccc(NC(=O)Nc4cccc5ccccc45)cc3C(=O)N([C@H](C)CO)C[C@@H]2C)cc1 | inactive
